Experimental data: PubChem BioAssay (Tox21)
Inconclusive results are not listed. Unmarked numbers belong to inactive results. Activity calls are given as the source filed them. Calls follow the shape of the dose curve; as a rule, active = well fitted cell-killing curve with a large enough effect in the repeat runs; inconclusive = weak or mixed curves, or effect the other way; inactive = no such curve, though single readings can be large or run the other way.

Assay: qHTS assay to identify small molecule antagonists of the sonic hedgehog signaling (Shh) pathway - cell viability counter screen (AID 1259367); also: nearly all actives have a fitted effect of over 55% in size
Details: NIH/3T3 Gli1-Luc viability, CellTiter-Fluor, 24 h; series mostly up to 92.4 µM; viability change, negative = cytotoxic: at the top concentration
Method in brief: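 Fluorescence read-out (CellTiter-Fluor, 1 hr at 37C) taken after 23 hr compound treatment of 3T3 Gli1-Luc cells stimulated with conditioned medium. Cells were seeded at 2,000 per well and pre-incubated 4 hr.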
% is scaled to controls: 0 for no effect and ±100 for the full control effect; potency is read from the fitted curve at half-maximal effect.

Row | Structure (SMILES) | viability change, negative = cytotoxic | Potency
1 | COC(=O)CC(C(C)=O)C(=O)OC (centres undefined) | -1.77% | 
2 | CC(C)(O)CCc1ccccc1 | 5.08% | 
3 | C=C(C)c1ccccc1 | -2.52% | 
4 | Cc1cccc2sc(N)nc12 | 1.08% | 
5 | CC(=O)Oc1cccc(O)c1 | -0.554% [at 42.5 µM] | 
6 | CCCOC(=O)c1c(Cl)c(Cl)c(Cl)c(Cl)c1C(=O)OCCC | 0.886% | 
7 | CCc1ccc(C)cc1 | -2.38% | 
8 | COC(OC)OC | -1.35% | 
9 | CCCCCCCCCCCCCOS(=O)(=O)O | 1.39% | 
10 | Nc1ccc(F)cc1 | 2.2% | 
11 | CCCCCCCCCCCCCCCCCC(=O)OCC(CC)CCCC (centres undefined) | -0.211% | 
12 | CC(=O)OCCC(C)CC(C)(C)C (centres undefined) | -1.15% | 
13 | CCCCCc1ccco1 | -7.35% [at 42.5 µM] | 
14 | CC(=O)C(C)=O | 1.73% | 
15 | CC(C)N(C)C | 5.04% | 
16 | CCC(=O)OCc1ccc(OC)cc1 | 3.77% | 
17 | O=C(NC(Cc1cc(=O)[nH]c2ccccc12)C(=O)O)c1ccc(Cl)cc1 (centres undefined) | 3.99% [at 42.5 µM] | 

Row | Structure (SMILES) | viability change, negative = cytotoxic | Potency
18 | O=C(O)c1ccc(O)cc1O | 3.84% | 
19 | CN1C(CSCC(F)(F)F)Nc2cc(Cl)c(S(N)(=O)=O)cc2S1(=O)=O (centres undefined) | 9.85% [at 42.5 µM] | 
20 | CCCCOC(=O)CCCCC(=O)OCCCC | -1.71% | 
21 | O=C(Nc1ccc(C(=O)O)c(O)c1)c1ccccc1 | -2.93% [at 42.5 µM] | 
22 | Cc1ccc(N(CCO)CCO)cc1 | 3.97% | 
23 | CC(=O)NCCO | 0.813% | 
24 | Cc1c(C2(c3cc(Br)c(O)c(Br)c3C)OS(=O)(=O)c3ccccc32)cc(Br)c(O)c1Br |  | 10.5 µM (active)
25 | C=Cc1ccc(OC(C)=O)cc1 | -0.179% | 
26 | Cc1ccc2c(c1)CCCN2 | 21.3% | 
27 | CNCc1ccc(NC(=O)c2c[nH]c3c2C(=O)CCC3)cc1 | 1.05% | 
28 | CC(C)COC(=O)c1ccc(O)cc1 | -15.5% | 
29 | CSSc1ccoc1C | -4.27% | 
30 | Cc1ccc(Cl)cc1N | -5.62% | 
31 | C[C@@H]1C[C@H]2[C@@H]3CCC4=CC(=O)C=C[C@]4(C)[C@@]3(F)[C@@H](O)C[C@]2(C)[C@@]1(O)C(=O)COP(=O)(O)O | -1.38% | 
32 | Cc1ccc2c(c1[N+](=O)[O-])C(=O)c1ccccc1C2=O | -12.4% [at 42.5 µM] | 
33 | CC(C)(C(=O)c1cccnc1)c1cccnc1 | -2.7% [at 42.5 µM] | 
34 | CCN(Cc1cccc(S(=O)(=O)O)c1)c1ccc(C(=C2C=CC(=[N+](CC)Cc3cccc(S(=O)(=O)O)c3)C=C2)c2ccc(O)cc2S(=O)(=O)[O-])cc1 |  | 16.6 µM (active)
